Where “and” joins values, the source holds several entries; their conditions need not be identical. Equal entries are not always repeated. Calls of active or inactive are those of the source. The calls were made as follows: active = hit-call score of the fitted dose curve at least 0.9, where 1 is the maximum; inactive = score below 0.9.
These compounds were tested on Interleukin 6 (IL6), IL6 (gene 3569) (assay: BSK_BT_xIL6: BioMAP Diversity Plus: BT Assay for Interleukin 6 (IL6) Biomarker Activity (AID 2284228)). Settings: primary human B cells with PBMC.
Experimental: BSK_BT is a cell-based, multiplexed-readout assay that uses B cell and peripheral blood mononuclear cells, a human vascular primary cell co-culture, with measurements taken at 24 hours after chemical dosing in a microplate: 96-well plate.BSK_BT_xIL6 is an assay component measured in the BSK_BT assay. It measures secreted IL-6 related to regulation of gene expression using LumineX xMAP technology.Data from the assay component BSK_BT_xIL6 was analyzed at the endpoint, BSK_BT_xIL6, in the positive analysis fitting direction relative to DMSO as the negative control and baseline of activity. Using a type of cytokine quantitation reporter, gain or loss-of-signal activity can be used to understand protein changes. To generalize the intended target to other relatable targets, this assay endpoint is annotated to the 'cytokine' intended target family, where the subfamily is 'interleukins'.
The levels of cell surface (or secreted, indicated by the prefix "s") biomarker endpoints were measured by ELISA. Overt cytotoxicity to cells in confluent adherent cultures (all systems other than the BT system) was assessed by measuring total protein levels using sulforhodamine B (SRB) staining in parallel cultures at the time of biomarker measurements, indicated as SRB endpoints. For proliferation assays for adherent cell types, individual cell types are cultured at sub-confluence and relative cell numbers quantified by SRB staining at time points optimized for each system (48 h: 3C and CASM3C systems; 72 h: BT and HDF3CGF systems; 96 h: SAg system). SRB was performed by staining cells with 0.1% SRB after fixation with 10% TCA and reading wells at 560 nm.Viability and proliferation of PBMC (T cells) was quantified by Alamar Blue reduction for the SAg and BT systems. For PBMC viability (referred to as PBMC Cytotoxicity within the assay endpoint names), cells were plated (75,000/well in a 96-well plate) and then chemical samples added for 1 h before addition of activators, SEB and TSST-1 (20 ng/mL final concentration each). Cells were incubated for 90 h. Then, Alamar Blue (20 uL/well) (Invitrogen, Cat DAL1100) was added for 6 h, and the plates were read with a fluorescence microplate reader at 546/580 nm (excitation/emission). For PBMC proliferation, cells were plated and activated as above but incubated for only 16 h prior to addition of Alamar Blue. Plates were read after 6 h.
For `C=CC(=O)OCCC(F)(F)C(F)(F)C(F)(F)C(F)(F)F`, the AC50 was 39.6 µM (active) and 35.5 µM (active).
In the case of `CCN(CC)c1ccc2c(c1)Oc1cc(N(CC)CC)ccc1C21OC(=O)c2ccccc21`, the AC50 is reported as 10 µM (active).
For `NC(=O)C(F)(F)C(F)(F)C(F)(F)C(F)F`, the outcome was “inactive”.
For `OCCCCC(F)(F)C(F)(F)C(F)(F)C(F)(F)F`, the outcome was “inactive”.
With `COC(F)(C(F)F)C(F)(F)F` (stereo not given) the outcome was “inactive”.
`OCCCC(F)(F)C(F)(F)C(F)(F)C(F)(F)C(F)(F)C(F)(F)C(F)(F)C(F)(F)F` was tested, and the AC50 was 42.7 µM (active) and 21.9 µM (active).
With `O=C(O)C(F)(F)C(F)(F)C(F)(F)OC(F)(F)F` the outcome was “inactive”.
In the case of `C=CC(=O)OCC(F)(F)C(F)(F)C(F)(F)COC(=O)C=C`, the AC50 is reported as 10.4 µM (active) and 8.91 µM (active).
`O=C(O)C(F)(F)C(F)(F)C(F)(F)C(F)(F)C(F)(F)C(F)(F)C(F)F` was tested, and the outcome was “inactive”.
For `Cc1ccc(S(=O)(=O)C(I)I)cc1`, the AC50 was 2.82 µM (active).
With `CCN(CCO)S(=O)(=O)C(F)(F)C(F)(F)C(F)(F)C(F)(F)C(F)(F)C(F)(F)C(F)(F)C(F)(F)F` the AC50 was 41.8 µM (active) and 46.8 µM (active).
For `CNS(=O)(=O)C(F)(F)C(F)(F)C(F)(F)C(F)(F)C(F)(F)C(F)(F)C(F)(F)C(F)(F)F`, the outcome was “inactive”.
With `Nc1cc([N+](=O)[O-])cc(Cl)c1O` the outcome was “inactive”.
With `Cc1cc(O)c(C(C)(C)C)cc1C(C)(C)C` the AC50 was 17.2 µM (active).
For `CC1=CC2C3C=CC(C3)C2C1C` (stereo not given), the AC50 was 16.7 µM (active).
`OCC(O)CC(F)(F)C(F)(F)C(F)(F)C(F)(F)C(F)(F)C(F)(F)C(F)(F)C(F)(F)F` (stereo not given) was tested, and the outcome was “inactive”.
For `O=S(=O)(Cl)C(F)(F)C(F)(F)C(F)(F)C(F)(F)C(F)(F)C(F)(F)C(F)(F)C(F)(F)F`, the outcome was “inactive”.
In the case of `O=S(=O)(OCC(F)(F)F)C(F)(F)C(F)(F)C(F)(F)C(F)(F)F`, the outcome is reported as “inactive”.
`CC(C)(C)c1cc(CCC(=O)NCCCCCCNC(=O)CCc2cc(C(C)(C)C)c(O)c(C(C)(C)C)c2)cc(C(C)(C)C)c1O` was tested, and the outcome was “inactive”.
In the case of `CCOC(C=C(C)CCC=C(C)C)OCC`, the outcome is reported as “inactive”.
With `NC(O)(C(F)(F)F)C(F)(F)F` the outcome was “inactive”.
In the case of `C[Si](Cl)(Cl)CCC(F)(F)C(F)(F)C(F)(F)C(F)(F)C(F)(F)C(F)(F)F`, the outcome is reported as “inactive”.
With `NS(=O)(=O)C(F)(F)C(F)(F)C(F)(F)C(F)(F)C(F)(F)C(F)(F)F` the outcome was “inactive”.
For `O=C(F)C1(F)C(F)(F)C(F)(F)C(F)(F)C(F)(F)C1(F)F`, the outcome was “inactive”.
`O=C(O)C(F)(F)OC(F)(F)C(F)(F)OC(F)(F)C(F)(F)OC(F)(F)F` was tested, and the outcome was “inactive”.
With `O=C(O)CCC(F)(F)C(F)(F)C(F)(F)C(F)(F)C(F)(F)C(F)(F)C(F)(F)F` the outcome was “inactive”.
In the case of `O=C(c1ccccc1)c1ccc(O)cc1O`, the outcome is reported as “inactive”.
`C=C(C)C(=O)OCC(F)(F)C(F)(F)C(F)(F)C(F)F` was tested, and the outcome was “inactive”.
With `OCC(F)(F)C(F)(F)C(F)(F)C(F)(F)C(F)(F)C(F)(F)C(F)(F)C(F)(F)CO` the AC50 was 48.7 µM (active).
For `NC(=O)C(F)(F)C(F)(F)C(F)(F)F`, the outcome was “inactive”.
For `O=C1C=CC(=O)N1c1ccc(Cc2ccc(N3C(=O)C=CC3=O)cc2)cc1`, the AC50 was 3.09 µM (active).
With `NC(=O)C(F)(F)C(F)(F)C(F)(F)C(F)(F)C(N)=O` the outcome was “inactive”.
`CCN(CC)c1ccc(N=Nc2ccccc2)cc1` was tested, and the AC50 was 20 µM (active).
In the case of `NCC(F)(F)C(F)(F)C(F)(F)C(F)(F)C(F)(F)C(F)(F)C(F)(F)C(F)(F)F`, the outcome is reported as “inactive”.
For `O=C1c2c(O)ccc(Nc3ccc(CCO)cc3)c2C(=O)c2c([N+](=O)[O-])ccc(O)c21`, the outcome was “inactive”.
In the case of `C=CC(=O)OCC(F)(F)C(F)(F)C(F)(F)C(F)(F)C(F)(F)C(F)(F)C(F)(F)C(F)F`, the AC50 is reported as 33.7 µM (active) and 14.4 µM (active).
With `Brc1nc2ccccc2s1` the AC50 was 0.338 µM (active).
In the case of `CCN(CC)c1ccc(C=O)cc1`, the outcome is reported as “inactive”.
For `NCC(F)(F)C(F)(F)C(F)(F)C(F)(F)C(F)(F)C(F)(F)F`, the outcome was “inactive”.
For `OCC(O)CC(F)(F)C(F)(F)C(F)(F)C(F)(F)F` (stereo not given), the outcome was “inactive”.

From PubChem BioAssay (EPA / NIEHS)
